Among the test systems are NCI-H23 lung; NCI-H226 lung; NCI-H322M lung; HOP-62 NSCLC; NCI-H460 lung; HOP-92 NSCLC; NCI-H522 lung; A549/ATCC NSCLC; 786-0 renal; COLO 205 colon.
What all share (experiment): NCI-60 one-dose screen, 48 h (100 = growth as untreated, 0 = no growth, -100 = all killed)
What all share (details): 10 µM unless noted

Where “and” joins values, the source holds several entries; their conditions need not be identical. Equal entries are not always repeated. About 83,000 compounds went through this panel and 20% of them were active in at least one assay; those are over-represented in the sample as a whole.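 Single-concentration screen, 48 h exposure, 96-well plates. Endpoint: percent growth. Below 10 = active.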 Calls of active or inactive are those of the source.

On to `NS(=O)(=O)c1cccc(Nc2nc(SCC(=O)c3ccc(F)cc3)nc3ccccc23)c1`, for which the growth is 5.36% (active) in the assay on NCI-H23 lung; 15.3% (inactive) with NCI-H226 lung; 22.9% (inactive) with NCI-H322M lung; 5.89% (active) with HOP-62 NSCLC; 12.5% (inactive) in the assay with NCI-H460 lung; 29% (inactive) in the assay on HOP-92 NSCLC. Also, the growth in the assay on NCI-H522 lung is -0.334% (active); in the assay on A549/ATCC NSCLC, 28.1% (inactive); in the assay with 786-0 renal, 26.1% (inactive); with COLO 205 colon, 26.4% (inactive).
`N#C/C(=C1/C(=O)Nc2ccccc21)c1nnc(NC(=O)c2ccc(-n3c(=O)[nH]c4ccccc4c3=O)cc2)s1`: the growth was 30.4% (inactive) in the assay on NCI-H23 lung; 34.4% (inactive) with NCI-H226 lung; 53.6% (inactive) with NCI-H322M lung; 53.7% (inactive) with HOP-62 NSCLC; 6.96% (active) in the assay on NCI-H460 lung; 56% (inactive) with HOP-92 NSCLC. Besides, the growth is 14.3% (inactive) in the assay with NCI-H522 lung, 49.8% (inactive) in the assay with A549/ATCC NSCLC, 66.1% (inactive) with 786-0 renal and -0.152% (active) in the assay on COLO 205 colon.
As to `COc1ccc(C(=O)c2cc(C(C)=O)c3c(C)cc(C)cn23)cc1`, the growth in the assay on NCI-H23 lung was 47.7% (inactive); with NCI-H226 lung, 44.4% (inactive); with NCI-H322M lung it was 76.8% (inactive); in the assay on HOP-62 NSCLC, 34.5% (inactive); in the assay with NCI-H460 lung, 45.4% (inactive); in the assay with HOP-92 NSCLC, 46.8% (inactive). Further, the growth in the assay with NCI-H522 lung was 2.3% (active); in the assay with A549/ATCC NSCLC, 45.3% (inactive); in the assay with 786-0 renal it was 45.4% (inactive); with COLO 205 colon, 92.7% (inactive).
For `O=C1C=CC(=CC=C2N(Cc3ccc4ccccc4c3)c3ccccc3N2Cc2ccc3ccccc3c2)C=C1`, the growth in the assay on NCI-H23 lung was 5.96% (active) and 26.9% (inactive); with NCI-H226 lung it was 47.1% (inactive) and 48% (inactive); with NCI-H322M lung, 49.3% (inactive) and 59.1% (inactive); in the assay with HOP-62 NSCLC, 37.3% (inactive) and 45.3% (inactive); with NCI-H460 lung it was 15.7% (inactive) and 10.4% (inactive); in the assay with HOP-92 NSCLC it was 3.18% (active) and -22.2% (active). The growth is -12.5% (active) and 17.7% (inactive) in the assay with NCI-H522 lung; 30.5% (inactive) and 46.4% (inactive) in the assay with A549/ATCC NSCLC; 51.2% (inactive) and 69.2% (inactive) in the assay with 786-0 renal; -29.1% (active) and 0.579% (active) with COLO 205 colon.
In the case of `FC(F)(F)c1cc2c(Cl)ncnc2n1CCN1CCCCC1`, the growth was 34.8% (inactive) in the assay on NCI-H23 lung; 97.8% (inactive) in the assay with NCI-H226 lung; 64.2% (inactive) in the assay on NCI-H322M lung; 76.3% (inactive) with HOP-62 NSCLC; 57.9% (inactive) in the assay on NCI-H460 lung; 94.3% (inactive) in the assay on HOP-92 NSCLC. Further, the growth with NCI-H522 lung is -80.1% (active); in the assay with A549/ATCC NSCLC it was 95.5% (inactive); in the assay with 786-0 renal it was 92.5% (inactive); with COLO 205 colon it was 75.2% (inactive).
In the case of `C[C@H](NC(=O)c1ccc2c(-c3ccc(C(F)(F)F)cc3)cccc2c1)c1ccccn1`, the growth is 70.7% (inactive) with NCI-H23 lung; 28.3% (inactive) in the assay with NCI-H226 lung; 50.8% (inactive) in the assay on NCI-H322M lung; 77.3% (inactive) with HOP-62 NSCLC; 42.5% (inactive) in the assay on NCI-H460 lung; 25.5% (inactive) with HOP-92 NSCLC. Further, the growth in the assay on NCI-H522 lung was 16.9% (inactive); in the assay on A549/ATCC NSCLC, 39.6% (inactive); in the assay with 786-0 renal, 44.3% (inactive); with COLO 205 colon it was 61.6% (inactive).
`COc1ccc2nc(NC(=O)c3ccc(N(C)C)cc3)sc2c1`: the growth with NCI-H23 lung was 66.2% (inactive); in the assay with NCI-H226 lung, 56.9% (inactive); in the assay on NCI-H322M lung it was 64.7% (inactive); in the assay with HOP-62 NSCLC, 92% (inactive); with NCI-H460 lung it was 65.9% (inactive); in the assay on HOP-92 NSCLC, 112% (inactive). Further, the growth with NCI-H522 lung was 67.7% (inactive); in the assay on A549/ATCC NSCLC, 54.9% (inactive); with 786-0 renal, 85% (inactive); in the assay on COLO 205 colon it was 89.5% (inactive).
Consider `COc1ccc(-c2cc(C(=O)N=Nc3c(O)[nH]c4ccc(Cl)cc34)c3ccccc3n2)cc1`, for which the growth in the assay on NCI-H23 lung is 14.3% (inactive); in the assay on NCI-H226 lung it was 81.8% (inactive); in the assay with NCI-H322M lung, 79% (inactive); in the assay with HOP-62 NSCLC, -20.9% (active); in the assay on NCI-H460 lung it was 0.622% (active); in the assay with HOP-92 NSCLC it was 117% (inactive). The growth with NCI-H522 lung was -16.1% (active); with A549/ATCC NSCLC it was -4.4% (active); in the assay on 786-0 renal, 72.4% (inactive); in the assay on COLO 205 colon, 7.83% (active).
With `Nc1nnc(-c2cncc(Br)c2)c(-c2c[nH]c3ccc(Cl)cc23)n1`, the growth was 84.5% (inactive) in the assay on NCI-H23 lung; 74% (inactive) in the assay on NCI-H226 lung; 80.9% (inactive) in the assay on NCI-H322M lung; 91.9% (inactive) in the assay on HOP-62 NSCLC; 86.9% (inactive) with NCI-H460 lung; 90.9% (inactive) with HOP-92 NSCLC. In addition, the growth was 68.1% (inactive) in the assay with NCI-H522 lung, 82.9% (inactive) in the assay with A549/ATCC NSCLC, 73.9% (inactive) with 786-0 renal and 113% (inactive) in the assay on COLO 205 colon.
As to `O=C(c1cc2cc(OCCCN3CCC3)ccc2[nH]1)N1C[C@@H](CCl)c2c1cc(OCc1ccccc1)c1ccccc21`, the growth in the assay with NCI-H23 lung was -73.4% (active); with NCI-H226 lung, -4.57% (active); with NCI-H322M lung it was -23.5% (active); with HOP-62 NSCLC, -44% (active); with NCI-H460 lung it was -60.1% (active); in the assay with HOP-92 NSCLC, -18.7% (active). Also, the growth is -70.1% (active) in the assay on NCI-H522 lung, -18.5% (active) with A549/ATCC NSCLC, -86.1% (active) with 786-0 renal and -84.5% (active) with COLO 205 colon.
Consider `O=C(CSc1nnc(-c2ccc(-c3nc4ccccc4[nH]3)cc2)o1)Nc1ccc(Cl)cc1`, for which the growth is -6.9% (active) in the assay on NCI-H23 lung; 40.3% (inactive) in the assay on NCI-H226 lung; 61.5% (inactive) in the assay with NCI-H322M lung; 0.484% (active) with HOP-62 NSCLC; -65.4% (active) in the assay on NCI-H460 lung; -5.87% (active) in the assay on HOP-92 NSCLC. Besides, the growth in the assay on NCI-H522 lung was 0.5% (active); in the assay with A549/ATCC NSCLC it was 1.88% (active); with 786-0 renal it was -37.8% (active); in the assay on COLO 205 colon it was 61.7% (inactive).
For the compound `COc1cc(C2CC(c3ccc(C(F)(F)F)cc3)=Nc3c(N)nc(N)nc3N2)ccc1Oc1nc(Nc2ccc(F)cc2)nc(N(C)C)n1` (stereo not given), the growth in the assay on NCI-H23 lung is 82.2% (inactive); in the assay with NCI-H226 lung, 58.6% (inactive); in the assay on NCI-H322M lung it was 90.8% (inactive); with HOP-62 NSCLC it was 81.2% (inactive); in the assay on NCI-H460 lung it was 13% (inactive); in the assay on HOP-92 NSCLC, 33.3% (inactive). Further, the growth is 30% (inactive) in the assay with NCI-H522 lung, 45.9% (inactive) in the assay with A549/ATCC NSCLC, 39.1% (inactive) in the assay with 786-0 renal and 39% (inactive) in the assay with COLO 205 colon.

Source of the values: PubChem BioAssay (NCI).
